Records with an inconclusive call do not appear. A call without a number means that no potency is given here. Activity calls are given as the source filed them. Calls come from the whole dose curve; as a rule, active = well fitted curve in the direction sought with a large enough effect; inconclusive = small, poorly fitted or top-dose-only effect, or another doubt; inactive = no such curve, though single readings can be large; an effect the other way counts as inactive or inconclusive.
target: Cytochrome P450 3A4 (Homo sapiens) (UniProt P08684); test: qHTS Assay for Inhibitors and Substrates of Cytochrome P450 3A4 (AID 884); details: recombinant CYP3A4, Luciferin-PPXE luminescence; series mostly up to 57.1 µM; note: potency is the fitted concentration of half-maximal effect; nearly all actives have a fitted effect of over 50% in size
Procedure, shortened: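 Luminescent readout of luciferin produced by CYP3A4 (20 nM) dealkylation of Luciferin-PPXE, 25 uM (its KM). NADPH-driven reaction ran 60 min at RT after 10 min compound preincubation; data scaled to 57 uM ketoconazole as 100% inhibition.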

Chain of Cytochrome P450 3A4 (Homo sapiens) (P08684 whole entry, looked up): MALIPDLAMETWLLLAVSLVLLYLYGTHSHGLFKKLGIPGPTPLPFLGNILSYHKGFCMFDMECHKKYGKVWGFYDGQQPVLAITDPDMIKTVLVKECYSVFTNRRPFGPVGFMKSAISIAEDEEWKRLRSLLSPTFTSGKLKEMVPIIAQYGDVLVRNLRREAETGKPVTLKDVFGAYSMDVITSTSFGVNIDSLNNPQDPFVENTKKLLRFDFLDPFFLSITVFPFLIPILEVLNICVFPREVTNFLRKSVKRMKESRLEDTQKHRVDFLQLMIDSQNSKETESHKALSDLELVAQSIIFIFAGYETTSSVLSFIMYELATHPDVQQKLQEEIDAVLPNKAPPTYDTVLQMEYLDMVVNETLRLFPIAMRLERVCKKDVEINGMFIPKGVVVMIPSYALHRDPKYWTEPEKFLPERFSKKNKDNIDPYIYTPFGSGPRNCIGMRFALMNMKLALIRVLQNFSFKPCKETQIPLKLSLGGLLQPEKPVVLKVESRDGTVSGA

**Q.** For `COC(=O)[C@@]1(Cc2ccccc2)[C@H]2c3cc(C(=O)N4CCCC4)n(Cc4ccc(O)c(OC)c4)c3C[C@H]2CN1C(=O)c1ccccc1`, which Potency is on record?
**A.** Its Potency is 2 µM (active).

**Q.** Which Potency does the source give for `COC(=O)[C@@]1(Cc2ccc(F)cc2)[C@H]2c3cc(C(=O)N4CCCC4)n(CCc4ccc(O)c(O)c4)c3C[C@H]2CN1C(=O)c1ccccc1` here?
**A.** The Potency was 2.51 µM (active).

**Q.** With `COC(=O)c1ccc(C(NC(=O)c2ccco2)[C@]2(C)C[C@H]2C2CCCCC2)cc1` (some centres not stated) as the compound, how does the Potency read?
**A.** The Potency was 7.94 µM (active).

**Q.** `C=C1C(=O)C=C2CN(C(=O)c3ccccc3)[C@@](Cc3ccc(F)cc3)(C(=O)OC)[C@@H]12` was tested. Which Potency did it give?
**A.** The Potency was 7.94 µM (active).

**Q.** Which Potency does the source give for `CCC/C=C(\CCC)C(NP(=O)(c1ccccc1)c1ccccc1)c1ccc(-c2ccccc2)cc1` (configuration not stated) here?
**A.** The Potency was 3.98 µM (active).

**Q.** Which Potency does the source give for `COC(=O)[C@@]1(Cc2ccc(F)cc2)[C@H]2c3cc(C(=O)N(C)C)n(Cc4ccc(C)o4)c3C[C@H]2CN1C(=O)c1ccccc1` here?
**A.** Its Potency is 2.51 µM (active).

**Q.** With `CCC/C=C(\CCC)C(NS(=O)(=O)CC12CCC(CC1=O)C2(C)C)c1ccc(C(=O)OC)cc1` (configuration not stated) as the compound, how does the Potency read?
**A.** The Potency was 3.98 µM (active).

**Q.** With `CCC/C=C(\CCC)C(NS(=O)(=O)c1cccc2cccnc12)c1ccc(-c2ccccc2)cc1` (configuration not stated) as the compound, how does the Potency read?
**A.** The Potency was 3.16 µM (active).

**Q.** For `COC(=O)[C@@]1(Cc2ccc(F)cc2)[C@H]2c3cc(C(=O)N(C)C)n(Cc4ccc(C)c(F)c4F)c3C[C@H]2CN1C(=O)c1ccccc1`, which Potency is on record?
**A.** The Potency was 0.794 µM (active).

**Q.** Which Potency does the source give for `c1ccc2c(c1)Cc1cc3ccccc3nc1-2` here?
**A.** The Potency was 20 µM (active).

**Q.** For `CCC/C=C(\CCC)C(NC(=O)c1cccs1)c1ccc(C(F)(F)F)cc1` (configuration not stated), which Potency is on record?
**A.** The Potency was 2.51 µM (active).

**Q.** For `CCCC[C@@H]1C[C@H]1C(NC(=O)Cc1ccccc1)c1ccc(Cl)cc1` (some centres not stated), which Potency is on record?
**A.** Its Potency is 2.51 µM (active).

**Q.** For `CCCC[C@@H]1C[C@H]1C(NC(=O)c1cccs1)c1ccc(C(F)(F)F)cc1` (some centres not stated), which Potency is on record?
**A.** Its Potency is 3.16 µM (active).

**Q.** `CCCC[C@@H]1C[C@H]1C(NC(=O)c1ccc(C(F)(F)F)cc1)c1ccc(C(=O)OC)cc1` (some centres not stated) was tested. Which Potency did it give?
**A.** The Potency was 5.01 µM (active).

target: Cytochrome P450 3A4 (Homo sapiens) (UniProt P08684); test: qHTS Assay for Activators of Cytochrome P450 3A4 (AID 885); details: recombinant CYP3A4, Luciferin-PPXE luminescence, 60 min; series mostly up to 57.1 µM; note: nearly all actives have a fitted effect of over 65% in size
Procedure, shortened: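 Luminescent readout of luciferin formed from 25 uM Luciferin-PPXE (KM level) by 20 nM CYP3A4 in 200 mM KPO4, with 60 min NADPH-driven reaction at room temperature after 10 min compound exposure. Ketoconazole (57 uM) defined 100% inhibition.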

**Q.** With `CCCC[C@@H]1C[C@H]1C(NC(=O)c1cccs1)c1ccccc1C(F)(F)F` (some centres not stated) as the compound, how does the Potency read?
**A.** The Potency was “inactive”.

**Q.** With `CCCC[C@H]1C[C@@H]1[C@@H]1N(P(=O)(c2ccccc2)c2ccccc2)[C@](CO)(c2ccccc2)CC12CC2` as the compound, how does the Potency read?
**A.** The Potency was “inactive”.

**Q.** Which Potency does the source give for `COc1cc2nc3c(c([Si](C)(C)C(C)(C)C)c2cc1OC)Cn1c-3cccc1=O` here?
**A.** Its Potency is “inactive”.

**Q.** How did the Potency turn out when `CCCC/C=C/C(NC(=O)c1cccs1)c1ccccc1` (configuration not stated) was run?
**A.** Its Potency is “inactive”.

**Q.** For `CCCC[C@@H]1C[C@H]1C(NC(=O)c1ccccc1)c1ccc(Cl)cc1` (some centres not stated), which Potency is on record?
**A.** Its Potency is “inactive”.

**Q.** For `CCCC[C@@H]1C[C@H]1C(NC(=O)c1ccccc1)c1ccccc1` (some centres not stated), which Potency is on record?
**A.** The Potency was “inactive”.

**Q.** For `S=C(Nc1ccccc1)Nc1ccccc1C#Cc1ccccc1`, which Potency is on record?
**A.** The Potency was “inactive”.

**Q.** `CCCC[C@@H]1C[C@H]1C(NC(=O)c1ccccc1)c1ccccc1C(F)(F)F` (some centres not stated) was tested. Which Potency did it give?
**A.** The Potency was “inactive”.

**Q.** How did the Potency turn out when `COC(=O)[C@@]1(Cc2ccc(OC)cc2)[C@@H]2[C@@H](CC(=O)[C@H]2CC(=O)C(=O)N2CCCC2)CN1C(=O)c1ccccc1` was run?
**A.** The Potency was “inactive”.

**Q.** For `CCC/C=C(\CCC)C(NS(=O)(=O)c1cccc2cccnc12)c1ccc(C(=O)OC)cc1` (configuration not stated), which Potency is on record?
**A.** The Potency was “inactive”.

**Q.** For `C[C@@H](C(=O)Nc1ccc2ccccc2c1)[C@@H]1C[C@@]1(C)[C@@H](NC(=O)c1cnccn1)c1ccccc1`, which Potency is on record?
**A.** Its Potency is “inactive”.

**Q.** `COc1ccc2nc3c(c([Si](C)(C)C(C)(C)C)c2c1)Cn1c-3cccc1=O` was tested. Which Potency did it give?
**A.** The Potency was “inactive”.

**Q.** Which Potency does the source give for `COC(=O)[C@@]1(Cc2ccc(F)cc2)[C@H]2c3cc(C(=O)N4CCCC4)n(CCc4ccc(OC)c(Br)c4)c3C[C@H]2CN1C(=O)c1ccccc1` here?
**A.** Its Potency is “inactive”.

**Q.** For `COC(=O)[C@@]1(Cc2ccc(F)cc2)[C@H]2c3cc(C(=O)N4CCCC4)n(CCc4ccc(O)c(O)c4)c3C[C@H]2CN1C(=O)c1ccccc1`, which Potency is on record?
**A.** The Potency was “inactive”.

**Q.** For `COC(=O)c1ccc(C(NC(=O)c2ccco2)[C@]2(C)C[C@H]2C2CCCCC2)cc1` (some centres not stated), which Potency is on record?
**A.** Its Potency is “inactive”.

**Q.** `CC[C@H]1C2=C3C(CC[C@H]4C(OCc5ccc(F)cc5C(F)(F)F)OC[C@](C)([C@@H]34)N(C(=O)OC(C)(C)C)C2)C(COC(C)=O)C1COC(C)=O` (some centres not stated) was tested. Which Potency did it give?
**A.** The Potency was “inactive”.

**Q.** How did the Potency turn out when `CCC/C=C(\CCC)C(NC(=O)c1ccc(C(=O)OC)cc1)c1ccc(C(=O)OC)cc1` (configuration not stated) was run?
**A.** The Potency was “inactive”.

**Q.** For `COC(=O)[C@@]1(Cc2ccc(F)cc2)[C@H]2c3cc(C(=O)N(C)C)n(Cc4ccc(C)o4)c3C[C@H]2CN1C(=O)c1ccccc1`, which Potency is on record?
**A.** The Potency was “inactive”.

**Q.** Which Potency does the source give for `CCC/C=C(\CCC)C(NS(=O)(=O)CC12CCC(CC1=O)C2(C)C)c1ccc(C(=O)OC)cc1` (configuration not stated) here?
**A.** Its Potency is “inactive”.

**Q.** With `CCC/C=C(\CCC)C(NS(=O)(=O)c1cccc2cccnc12)c1ccc(-c2ccccc2)cc1` (configuration not stated) as the compound, how does the Potency read?
**A.** The Potency was “inactive”.

**Q.** `CC(C)c1cccc2nc3c(c(C(C)(C)C)c12)Cn1c-3cccc1=O` was tested. Which Potency did it give?
**A.** Its Potency is “inactive”.

**Q.** `c1ccc2c(c1)Cc1cc3ccccc3nc1-2` was tested. Which Potency did it give?
**A.** The Potency was “inactive”.

**Q.** Which Potency does the source give for `CCC/C=C(\CCC)C(NC(=O)c1cccs1)c1ccc(C(F)(F)F)cc1` (configuration not stated) here?
**A.** Its Potency is “inactive”.

**Q.** With `CCCC[C@@H]1C[C@H]1C(NC(=O)c1cccs1)c1ccc(-c2ccccc2)cc1` (some centres not stated) as the compound, how does the Potency read?
**A.** The Potency was “inactive”.

**Q.** For `CCCC[C@@H]1C[C@H]1C(NC(=O)Cc1ccccc1)c1ccc(Cl)cc1` (some centres not stated), which Potency is on record?
**A.** The Potency was “inactive”.

**Q.** `CCCC[C@@H]1C[C@H]1C(NC(=O)c1cccs1)c1ccc(C(F)(F)F)cc1` (some centres not stated) was tested. Which Potency did it give?
**A.** The Potency was “inactive”.

**Q.** `CCCC[C@@H]1C[C@H]1C(NC(=O)c1ccco1)c1ccc(C(=O)OC)cc1` (some centres not stated) was tested. Which Potency did it give?
**A.** The Potency was “inactive”.

**Q.** `CCCC[C@@H]1C[C@H]1C(NC(=O)c1ccc(C(F)(F)F)cc1)c1ccc(C(=O)OC)cc1` (some centres not stated) was tested. Which Potency did it give?
**A.** Its Potency is “inactive”.

— PubChem BioAssay (NCATS)
